Laboratory results: ChEMBL document CHEMBL3988442, “University of Dundee, Small-Polar-MMV Screening Library” (2021)
For part of these data: Potency and affinity values are given separately.

What was measured:
Design in all cases: scale not given: direction of the effect not stated beside the values
[1] = molecular target: Protein translocase subunit SecA (Escherichia coli (strain K12)) (UniProt P10408); test: Assay to Identify E. coli SecA ATPase Inhibitors; format: functional; details: 30 µM
[2] = molecular target: T1, Ubiquitin-activating enzyme e1, putative (Leishmania donovani (strain BPK282A1)) (UniProt E9BSI1); test: Leishmania donovani Ubiquitin Activating Enzyme (LdE1); format: functional; details: 30 µM
T1 sequence (whole entry): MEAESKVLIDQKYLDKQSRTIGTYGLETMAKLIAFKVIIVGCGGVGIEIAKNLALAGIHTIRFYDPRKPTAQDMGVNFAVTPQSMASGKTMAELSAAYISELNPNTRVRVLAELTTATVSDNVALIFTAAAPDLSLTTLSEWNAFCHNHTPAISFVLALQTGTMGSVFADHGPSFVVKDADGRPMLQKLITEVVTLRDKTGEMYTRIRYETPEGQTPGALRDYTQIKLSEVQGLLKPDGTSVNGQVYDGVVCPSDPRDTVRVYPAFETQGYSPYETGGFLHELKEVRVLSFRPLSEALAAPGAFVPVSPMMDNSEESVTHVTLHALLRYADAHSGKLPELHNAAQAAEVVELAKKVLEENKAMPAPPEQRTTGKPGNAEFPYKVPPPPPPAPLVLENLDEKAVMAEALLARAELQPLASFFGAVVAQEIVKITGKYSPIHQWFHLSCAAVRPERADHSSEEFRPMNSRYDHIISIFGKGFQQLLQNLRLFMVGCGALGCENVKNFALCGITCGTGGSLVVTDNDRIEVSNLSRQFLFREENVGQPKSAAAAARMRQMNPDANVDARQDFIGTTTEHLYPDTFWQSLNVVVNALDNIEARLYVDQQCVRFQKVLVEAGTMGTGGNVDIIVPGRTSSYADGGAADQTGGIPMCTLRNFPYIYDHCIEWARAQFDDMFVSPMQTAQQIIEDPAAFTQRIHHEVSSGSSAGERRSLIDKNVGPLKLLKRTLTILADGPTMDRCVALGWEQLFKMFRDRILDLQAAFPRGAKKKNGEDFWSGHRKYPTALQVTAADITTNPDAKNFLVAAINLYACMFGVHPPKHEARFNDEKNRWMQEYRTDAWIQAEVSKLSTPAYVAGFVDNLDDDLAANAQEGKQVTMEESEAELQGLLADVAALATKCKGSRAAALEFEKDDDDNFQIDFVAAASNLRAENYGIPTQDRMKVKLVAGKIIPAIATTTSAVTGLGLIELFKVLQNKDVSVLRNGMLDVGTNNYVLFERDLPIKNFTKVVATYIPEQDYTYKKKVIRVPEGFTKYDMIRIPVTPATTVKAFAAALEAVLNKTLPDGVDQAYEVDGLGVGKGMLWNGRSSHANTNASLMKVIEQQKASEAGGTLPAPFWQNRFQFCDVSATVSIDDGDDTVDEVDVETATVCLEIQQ

[3] = molecular target: Sialic acid-binding Ig-like lectin 9 (Homo sapiens) (UniProt Q9Y336); test: Hs-Siglec9 ALPHAscreen SOP 20170721; details: 10 µM
Trypanosoma cruzi = test: Trypanosoma cruzi phosphomannomutase and mannose-1-phosphate guanylyltransferase assay; format: functional; details: 10 µM
[4] = molecular target: T2, Arginase-2, mitochondrial (Homo sapiens) (UniProt P78540); test: in vitro enzyme assay to detect the production of urea directly proportional to the activity of Arginase II; format: functional; details: 33.3 µM; note: in the data most compounds retested in dose-response had high values
T2 sequence (whole entry): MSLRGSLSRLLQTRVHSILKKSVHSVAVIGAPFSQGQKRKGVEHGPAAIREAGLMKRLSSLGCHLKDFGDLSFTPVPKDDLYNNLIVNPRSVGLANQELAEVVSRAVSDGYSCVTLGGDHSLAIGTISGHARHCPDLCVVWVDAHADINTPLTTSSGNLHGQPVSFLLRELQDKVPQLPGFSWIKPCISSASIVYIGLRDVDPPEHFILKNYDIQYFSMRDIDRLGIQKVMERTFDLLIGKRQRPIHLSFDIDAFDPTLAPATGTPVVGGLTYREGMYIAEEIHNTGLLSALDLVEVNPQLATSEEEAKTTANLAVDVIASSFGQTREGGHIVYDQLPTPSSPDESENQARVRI

[5] = molecular target: T3, Proteasome subunit beta (Trypanosoma cruzi) (UniProt O96673); test: Trypanosoma cruzi proteasome chymotrypsin-like activity (TcProtChymo) assay.; note: in the data most compounds retested in dose-response had high values; format: functional; details: 9.37 µM
T3 sequence (whole entry): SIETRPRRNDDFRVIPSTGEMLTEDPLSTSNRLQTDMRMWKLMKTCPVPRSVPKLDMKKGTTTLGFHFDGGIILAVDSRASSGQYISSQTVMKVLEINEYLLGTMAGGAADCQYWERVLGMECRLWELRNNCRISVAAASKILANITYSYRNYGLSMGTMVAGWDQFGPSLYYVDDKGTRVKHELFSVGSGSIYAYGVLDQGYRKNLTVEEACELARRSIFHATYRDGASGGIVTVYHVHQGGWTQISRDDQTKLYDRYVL

Homo sapiens = species: Homo sapiens; test: To identify inhibition of the IFN signalling (Jak-Stat) pathway via expression of an eGFP reporter gene under the control of an IFN-stimulated response element (ISRE) containing MxA promoter.; format: functional; details: 30 µM
[6] = molecular target: T4, Tyrosyl-tRNA synthetase, putative (Trypanosoma cruzi (strain CL Brener)) (UniProt Q4DSP6); test: Trypanosoma cruzi tyrosyl tRNA synthetase (TcYRS) _High Tyrosine SOP; format: functional; details: 30 µM; note: in the data most compounds retested in dose-response had high values
T4 sequence (whole entry): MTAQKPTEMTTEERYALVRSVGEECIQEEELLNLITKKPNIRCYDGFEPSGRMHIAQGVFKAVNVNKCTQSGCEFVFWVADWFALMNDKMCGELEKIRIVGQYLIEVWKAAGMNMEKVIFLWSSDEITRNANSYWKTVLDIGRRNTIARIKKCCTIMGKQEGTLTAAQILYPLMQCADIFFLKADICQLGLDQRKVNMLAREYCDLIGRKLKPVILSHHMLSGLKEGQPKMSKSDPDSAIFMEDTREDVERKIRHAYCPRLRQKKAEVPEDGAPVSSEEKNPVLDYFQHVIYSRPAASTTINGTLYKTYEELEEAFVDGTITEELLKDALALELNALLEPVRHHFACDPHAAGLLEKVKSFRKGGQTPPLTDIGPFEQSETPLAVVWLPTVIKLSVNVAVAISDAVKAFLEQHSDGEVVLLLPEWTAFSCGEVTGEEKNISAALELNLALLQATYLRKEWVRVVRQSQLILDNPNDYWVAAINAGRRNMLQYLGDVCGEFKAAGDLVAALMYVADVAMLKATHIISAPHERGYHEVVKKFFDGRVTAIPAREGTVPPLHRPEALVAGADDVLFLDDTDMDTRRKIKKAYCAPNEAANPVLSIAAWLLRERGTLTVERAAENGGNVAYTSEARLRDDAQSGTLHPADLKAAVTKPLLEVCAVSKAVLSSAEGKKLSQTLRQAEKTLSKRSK

[7] = molecular target: T4, Tyrosyl-tRNA synthetase, putative (Trypanosoma cruzi (strain CL Brener)); test: Trypanosoma cruzi tyrosyl tRNA synthetase (TcYRS) SOP; format: functional; details: 30 µM
[8] = molecular target: Chromo domain-containing protein 1 (Saccharomyces cerevisiae (strain ATCC 204508 / S288c) (Baker's yeast)) (UniProt P32657); test: ScCHD-1 Enzyme Inhibition Assay; format: functional; details: 30 µM; note: in the data most compounds retested in dose-response had high values
Sequence of Chromo domain-containing protein 1 (Saccharomyces cerevisiae (strain ATCC 204508 / S288c) (Baker's yeast)) (P32657 whole entry, the tested form may be a part): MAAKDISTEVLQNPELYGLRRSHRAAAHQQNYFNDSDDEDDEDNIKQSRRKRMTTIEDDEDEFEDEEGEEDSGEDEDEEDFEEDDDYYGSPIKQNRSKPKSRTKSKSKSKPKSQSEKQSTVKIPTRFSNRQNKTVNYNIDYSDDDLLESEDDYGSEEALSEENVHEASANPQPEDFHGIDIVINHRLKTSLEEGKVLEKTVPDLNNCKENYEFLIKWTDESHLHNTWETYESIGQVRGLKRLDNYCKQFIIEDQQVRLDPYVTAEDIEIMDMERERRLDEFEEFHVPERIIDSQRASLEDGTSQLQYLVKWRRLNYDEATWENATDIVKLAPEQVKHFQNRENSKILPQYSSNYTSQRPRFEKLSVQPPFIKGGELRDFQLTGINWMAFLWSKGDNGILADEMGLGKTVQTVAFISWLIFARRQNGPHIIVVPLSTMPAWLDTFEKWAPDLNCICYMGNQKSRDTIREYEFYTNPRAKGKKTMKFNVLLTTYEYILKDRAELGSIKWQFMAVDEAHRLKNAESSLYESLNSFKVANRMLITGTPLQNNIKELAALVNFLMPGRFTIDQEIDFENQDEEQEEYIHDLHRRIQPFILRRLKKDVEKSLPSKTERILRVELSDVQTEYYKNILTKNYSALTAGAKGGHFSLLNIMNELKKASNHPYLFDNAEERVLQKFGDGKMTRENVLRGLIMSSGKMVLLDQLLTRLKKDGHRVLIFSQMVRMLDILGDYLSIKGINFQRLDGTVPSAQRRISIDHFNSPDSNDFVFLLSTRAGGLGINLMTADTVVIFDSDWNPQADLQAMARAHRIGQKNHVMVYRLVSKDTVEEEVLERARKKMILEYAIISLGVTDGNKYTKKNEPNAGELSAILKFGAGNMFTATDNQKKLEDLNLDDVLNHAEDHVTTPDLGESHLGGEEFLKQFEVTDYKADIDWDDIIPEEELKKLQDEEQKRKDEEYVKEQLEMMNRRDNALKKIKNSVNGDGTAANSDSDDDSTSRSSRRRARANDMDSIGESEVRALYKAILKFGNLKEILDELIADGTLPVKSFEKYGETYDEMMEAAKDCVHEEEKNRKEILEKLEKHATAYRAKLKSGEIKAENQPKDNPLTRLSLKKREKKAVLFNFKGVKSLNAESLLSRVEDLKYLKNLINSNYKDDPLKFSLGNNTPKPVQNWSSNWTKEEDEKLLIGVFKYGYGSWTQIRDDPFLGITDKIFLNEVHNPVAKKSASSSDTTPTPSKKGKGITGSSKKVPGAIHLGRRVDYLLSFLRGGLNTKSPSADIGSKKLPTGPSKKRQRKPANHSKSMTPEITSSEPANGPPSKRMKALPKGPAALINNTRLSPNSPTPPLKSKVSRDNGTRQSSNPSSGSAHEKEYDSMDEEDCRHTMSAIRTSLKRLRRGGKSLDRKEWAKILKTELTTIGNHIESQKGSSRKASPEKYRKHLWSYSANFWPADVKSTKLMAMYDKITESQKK

Sequence of Protein translocase subunit SecA (Escherichia coli (strain K12)) (P10408 whole entry): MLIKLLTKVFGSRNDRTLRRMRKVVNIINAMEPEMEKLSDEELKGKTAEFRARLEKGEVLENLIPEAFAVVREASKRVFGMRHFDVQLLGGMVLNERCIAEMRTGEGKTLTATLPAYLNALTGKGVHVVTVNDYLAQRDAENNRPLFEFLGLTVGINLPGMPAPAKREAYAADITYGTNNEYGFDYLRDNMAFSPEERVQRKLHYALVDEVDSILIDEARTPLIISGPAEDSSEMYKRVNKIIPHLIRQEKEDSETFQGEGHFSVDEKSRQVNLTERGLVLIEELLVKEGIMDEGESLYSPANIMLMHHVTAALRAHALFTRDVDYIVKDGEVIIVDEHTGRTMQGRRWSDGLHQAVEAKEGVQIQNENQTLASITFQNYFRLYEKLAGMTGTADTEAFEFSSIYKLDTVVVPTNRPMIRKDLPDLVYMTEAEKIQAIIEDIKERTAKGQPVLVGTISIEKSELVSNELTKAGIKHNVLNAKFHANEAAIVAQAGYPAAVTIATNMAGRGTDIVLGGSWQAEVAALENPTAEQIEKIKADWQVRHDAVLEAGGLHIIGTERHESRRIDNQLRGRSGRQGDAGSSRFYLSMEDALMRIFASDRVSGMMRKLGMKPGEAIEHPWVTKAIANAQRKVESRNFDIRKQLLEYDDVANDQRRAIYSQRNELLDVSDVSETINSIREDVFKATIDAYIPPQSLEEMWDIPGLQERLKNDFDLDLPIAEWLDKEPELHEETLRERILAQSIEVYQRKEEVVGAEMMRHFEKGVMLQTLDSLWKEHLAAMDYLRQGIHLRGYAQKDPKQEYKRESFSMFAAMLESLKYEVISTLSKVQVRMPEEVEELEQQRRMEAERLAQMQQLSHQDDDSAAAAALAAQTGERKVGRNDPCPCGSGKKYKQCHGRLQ
Sequence of Sialic acid-binding Ig-like lectin 9 (Homo sapiens) (Q9Y336 whole entry): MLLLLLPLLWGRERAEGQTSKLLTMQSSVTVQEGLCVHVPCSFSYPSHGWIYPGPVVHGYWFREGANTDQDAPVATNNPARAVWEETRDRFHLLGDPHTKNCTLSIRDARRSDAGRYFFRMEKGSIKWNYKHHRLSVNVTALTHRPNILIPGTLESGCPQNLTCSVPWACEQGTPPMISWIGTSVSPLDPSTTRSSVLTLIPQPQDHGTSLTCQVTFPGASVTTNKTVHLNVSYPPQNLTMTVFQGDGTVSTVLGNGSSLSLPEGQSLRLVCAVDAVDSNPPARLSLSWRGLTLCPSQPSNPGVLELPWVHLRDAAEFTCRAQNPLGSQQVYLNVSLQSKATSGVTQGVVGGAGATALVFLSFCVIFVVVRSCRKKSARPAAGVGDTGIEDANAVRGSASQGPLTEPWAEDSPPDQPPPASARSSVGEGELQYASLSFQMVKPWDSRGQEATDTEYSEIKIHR

SMILES	Percent Effect [1] [%]	Percent Effect [2] [%]	Percent Effect [3] [%]	Percent Effect (Trypanosoma cruzi) [%]	Percent Effect [4] [%]	Percent Effect [5] [%]	Percent Effect (Homo sapiens) [%]	Percent Effect [6] [%]	Percent Effect [7] [%]	Percent Effect [8] [%]
CC(=O)N1CCC2(CCN(C(=O)c3ccc(C)c(C(F)(F)F)c3)CC2)C1	-3.18	14.3	1.63	-7.69	7.29	19.5	17.8	7.89	0	-3.98
COCC(C)N(C)C(=O)c1nc(S(C)(=O)=O)n2ccccc12 (stereo not given)	-8.81	2.56	-5.8	-2.35	-2.05	-0.256	24.6	5.26	8.43	-0.536
COc1c(CNC2CCc3cc(F)ccc32)c(C)nn1C (stereo not given)	-0.933	7.79	8.9	-0.187	5.94	-1.23	-9.97	3.92	9.41	-0.439
CC(C)n1ccnc1C1CCN(C(=O)c2ccccc2)CC1	-5.35	16.2	13.1	9.8	11.5	14	14.4	10.1	19.5	-5
Cc1ccc(OC2(C(=O)O)CCN(C(=O)c3nc(C)oc3C)CC2)cn1	-6.7	0	-0.0712	4.17	1.05	-1.2	-9.04	2.66	4.88	1.11
Cn1cc(CC(=O)N2CCC(Nc3cccnn3)CC2)c2ccccc21	-3.59	18.2	3.22	3.73	-7.99	5.96	4.59	7.84	32.9	-10.9
Cc1ncc2c(n1)CN(Cc1nc3ccccc3o1)CC2	-2.9	8	3.11	4.02	-2.22	3.31	-20.5	25.8	28.2	-12.9
Cc1ccc(-c2nc(CCNC(=O)CCN3CCOC3=O)co2)cc1	-3.11	5.33	5.5	-0.602	8.87	7.72	33.2	6.84	5.13	-8.83
Cc1[nH]c2ccccc2c1-c1ccnc(NCCN2CCOCC2)n1	-1.25	5.33	-2.88	-7.83	-7.54	14.8	21.5	-1.58	-2.56	-15.1
CC(C)CCC(=O)NC(C)c1nnc2n1CCCCC2 (stereo not given)	-1.02	10.4	4.23	2.42	-0.205	6.84	-5.87	2.94	7.06	-9.02
CCn1ccnc1CN1CCC(N(C)Cc2ncc(C)o2)C1 (stereo not given)	-0.494	13.3	-7.04	-3.21	3.1	12.5	14.6	10	17.9	-11.2
CN(C)CCN1C(=O)CCC12CCN(C(=O)c1cccnc1)CC2	-1.32	3.9	-3.7	-0.75	0.457	5.75	3.46	1.93	2.5	-20.4
